Assay [1] concerns Vero E6 infected with SARS-CoV-2. Put plainly: inhibition of SARS-CoV-2 cytopathic effect; higher = more antiviral protection, active = above 15. To be noted: 48 h. (In general: Protection from cytopathic effect is a common read-out in antiviral testing.)
For assay [2] the test system is unchanged. Briefly: morphology score (similarity to uninfected cells); higher = more like uninfected cells. To be noted: 24 h.

For `Cc1cc(C(=O)O)sc1C(N)C(=O)O` (stereo unspecified), the “inhibition of SARS-CoV-2 cytopathic effect” value (“inhibition” below) in assay [1] (1 nM) is 0.31% (inactive); in assay [1] (8.33 nM) it was -0.48% (inactive); in assay [1] (100 nM), -1.39% (inactive); in assay [1] (833.33 nM), 1.06% (inactive); in assay [1] (10000 nM) it was -0.02% (inactive).

Turning to `O=C1C=CC[C@@H]2[C@H]3CCCN4CCC[C@@H](CN12)[C@@H]34` [sophocarpine], the “inhibition” value in assay [1] (1 nM) was -8.47% (inactive); in assay [1] (8.33 nM), -10.7% (inactive); in assay [1] (100 nM), -12.4% (inactive); in assay [1] (833.33 nM) it was -12.3% (inactive); in assay [1] (10000 nM) it was -13.3% (inactive).

Regarding `Cc1cccc(NC(=O)CN2CCC(c3ccccn3)CC2)c1`, the “inhibition” value in assay [1] (1 nM) was 1.23% (inactive); in assay [1] (8.33 nM), 1.06% (inactive); in assay [1] (100 nM), -0.12% (inactive); in assay [1] (833.33 nM), 0% (inactive); in assay [1] (10000 nM) it was 3.09% (inactive).

Regarding `Ic1cc(-c2ccccc2)ncn1` [4-iodo-6-phenylpyrimidine], the “inhibition” value in assay [1] (1 nM) was -0.63% (inactive); in assay [1] (8.33 nM), 0.56% (inactive); in assay [1] (100 nM), -2.43% (inactive); in assay [1] (833.33 nM), 1.94% (inactive); in assay [1] (10000 nM) it was -1.36% (inactive).

In assay [2], `C[C@]12CC[C@H]3[C@@H](CCC4=CC(=O)CC[C@@]43C)[C@@H]1CC[C@@H]2O` (10 µM) had a morphology score of -0.0371.

As for `NS(=O)(=O)NCc1csc2ccccc12`, the “inhibition” value in assay [1] (1 nM) is 3.48% (inactive); in assay [1] (8.33 nM) it was -0.74% (inactive); in assay [1] (100 nM), -0.43% (inactive); in assay [1] (833.33 nM), 3.95% (inactive); in assay [1] (10000 nM) it was 2.4% (inactive).

Take `O=C(O)c1nc(=O)[nH]c(=O)[nH]1` [oxonic-acid]: the “inhibition” value was -6.02% (inactive) in assay [1] (1 nM); -2.79% (inactive) in assay [1] (8.33 nM); 1.25% (inactive) in assay [1] (100 nM); 0.64% (inactive) in assay [1] (833.33 nM); -0.52% (inactive) in assay [1] (10000 nM).

With `O=C(O)c1ccc(S(=O)(=O)N(Cl)Cl)cc1` [halazone], the “inhibition” value in assay [1] (1 nM) was -0.04% (inactive); in assay [1] (8.33 nM), 2.43% (inactive); in assay [1] (100 nM), -0.73% (inactive); in assay [1] (833.33 nM), -4.46% (inactive); in assay [1] (10000 nM), -0.76% (inactive).

As for `NCCc1cc(O)c(O)cc1O` [oxidopamine], the “inhibition” value in assay [1] (1 nM) is -2.92% (inactive); in assay [1] (8.33 nM), 0.45% (inactive); in assay [1] (100 nM), -2.01% (inactive); in assay [1] (833.33 nM), -2.87% (inactive); in assay [1] (10000 nM), -3.37% (inactive).

As for `COc1cc(-n2c(=S)[nH]c3ccccc3c2=O)c(Cl)cc1Cl` [mdivi-1], the “inhibition” value was 0.74% (inactive) in assay [1] (1 nM); 0.3% (inactive) in assay [1] (8.33 nM); -0.2% (inactive) in assay [1] (100 nM); -0.45% (inactive) in assay [1] (833.33 nM); -1.37% (inactive) in assay [1] (10000 nM).

For `COc1ccc2c(c1)/C(=C/c1cnc[nH]1)C(=O)N2`, the “inhibition” value in assay [1] (1 nM) is 0.21% (inactive); in assay [1] (8.33 nM) it was -1.7% (inactive); in assay [1] (100 nM), -1.87% (inactive); in assay [1] (833.33 nM), 4.89% (inactive); in assay [1] (10000 nM) it was 6.28% (inactive).

For the compound `CN(C(=O)CCCOc1ccc2[nH]c(=O)ccc2c1)C1CCCCC1` [cilostamide], the “inhibition” value in assay [1] (1 nM) is 0.62% (inactive); in assay [1] (8.33 nM), 1.01% (inactive); in assay [1] (100 nM) it was -0.1% (inactive); in assay [1] (833.33 nM), 0.52% (inactive); in assay [1] (10000 nM), -0.25% (inactive).

For `CC(=O)N(C)c1cc(-c2ccnc3c(C(=O)c4cccs4)cnn23)ccc1F` [lorediplon], the “inhibition” value in assay [1] (1 nM) was 0.42% (inactive); in assay [1] (8.33 nM), -0.41% (inactive); in assay [1] (100 nM), 1.97% (inactive); in assay [1] (833.33 nM) it was 1.05% (inactive); in assay [1] (10000 nM) it was 1.78% (inactive).

Consider `CN1CCC(=C2c3ccccc3Sc3ccccc32)CC1` [pimethixene], for which the “inhibition” value in assay [1] (1 nM) is 1.38% (inactive); in assay [1] (8.33 nM), 0.84% (inactive); in assay [1] (100 nM), -0.63% (inactive); in assay [1] (833.33 nM), -0.47% (inactive); in assay [1] (10000 nM), -3.2% (inactive).

`O=C1CCC[C@@H]2[C@H]3CCCN4CCC[C@@H](CN12)[C@@H]34` [matrine]: the “inhibition” value is -2.75% (inactive) in assay [1] (1 nM); -0.7% (inactive) in assay [1] (8.33 nM); -1.73% (inactive) in assay [1] (100 nM); -0.8% (inactive) in assay [1] (833.33 nM); -2.2% (inactive) in assay [1] (10000 nM).

Consider `Cc1c(C(=O)NN2CCCCC2)nn(-c2ccc(Cl)cc2Cl)c1-c1ccc(Cl)cc1` [rimonabant], for which the “inhibition” value was -1.86% (inactive) in assay [1] (1 nM); 1.55% (inactive) in assay [1] (8.33 nM); -0.12% (inactive) in assay [1] (100 nM); 0.01% (inactive) in assay [1] (833.33 nM); -3.44% (inactive) in assay [1] (10000 nM).

As to `CN1C[C@H](CNC(=O)OCc2ccccc2)C[C@@H]2c3cccc4c3c(cn4C)C[C@H]21` [metergoline], the “inhibition” value in assay [1] (1 nM) is -10.3% (inactive); in assay [1] (8.33 nM), -6.82% (inactive); in assay [1] (100 nM), -4.21% (inactive); in assay [1] (833.33 nM) it was -6.12% (inactive); in assay [1] (10000 nM) it was -2.89% (inactive).

As to `CC(C)CN(C[C@@H](O)[C@H](Cc1ccccc1)NC(=O)O[C@H]1CO[C@H]2OCC[C@H]21)S(=O)(=O)c1ccc(N)cc1` [darunavir], the “inhibition” value was -2.41% (inactive) in assay [1] (1 nM); -2.86% (inactive) in assay [1] (8.33 nM); -0.7% (inactive) in assay [1] (100 nM); 0.44% (inactive) in assay [1] (833.33 nM); -1.15% (inactive) in assay [1] (10000 nM).

As for `CC[C@H]1OC(=O)[C@H](C)[C@@H](O[C@H]2C[C@@](C)(OC)[C@@H](O)[C@H](C)O2)[C@H](C)[C@@H](O[C@@H]2O[C@H](C)C[C@H](N(C)C)[C@H]2O)[C@](C)(OC)C[C@@H](C)C(=O)[C@H](C)[C@@H](O)[C@]1(C)O` [clarithromycin], the “inhibition” value in assay [1] (1 nM) is -4.37% (inactive); in assay [1] (8.33 nM) it was -0.55% (inactive); in assay [1] (100 nM), 2.36% (inactive); in assay [1] (833.33 nM) it was 1.42% (inactive); in assay [1] (10000 nM), -3% (inactive).

In the case of `C[C@H](CCC(=O)NCCS(=O)(=O)O)[C@H]1CC[C@H]2[C@@H]3[C@@H](O)C[C@@H]4C[C@H](O)CC[C@]4(C)[C@H]3CC[C@]12C` [ursodeoxycholyltaurine], the “inhibition” value is -1.76% (inactive) in assay [1] (1 nM); 3.52% (inactive) in assay [1] (8.33 nM); 1.07% (inactive) in assay [1] (100 nM); -3.74% (inactive) in assay [1] (833.33 nM); -4.25% (inactive) in assay [1] (10000 nM).

As to `Fc1ccc(Cn2c(NC3CCNCC3)nc3ccccc32)cc1` [tecastemizole], the “inhibition” value in assay [1] (1 nM) was -7.23% (inactive); in assay [1] (8.33 nM) it was -9.9% (inactive); in assay [1] (100 nM) it was -11.8% (inactive); in assay [1] (833.33 nM) it was -8.85% (inactive); in assay [1] (10000 nM) it was -8.1% (inactive).

Consider `O=C(CCBr)N1CC[N+]2(CC1)CC[N+]1(CCN(C(=O)CCBr)CC1)CC2` [spirobromin], for which the “inhibition” value in assay [1] (1 nM) was -0.01% (inactive); in assay [1] (8.33 nM) it was -0.86% (inactive); in assay [1] (100 nM) it was -0.61% (inactive); in assay [1] (833.33 nM), -2.75% (inactive); in assay [1] (10000 nM) it was -3.3% (inactive).

Regarding `CCCNC(=O)N1N=C(c2ccc(N)cc2)c2cc3c(cc2C1C)OCO3` (stereo unspecified), the “inhibition” value in assay [1] (1 nM) was -4.65% (inactive); in assay [1] (8.33 nM), -0.41% (inactive); in assay [1] (100 nM), 1.6% (inactive); in assay [1] (833.33 nM), 0.9% (inactive); in assay [1] (10000 nM) it was 4.48% (inactive).

For `NCC1OC(C23CC4CC(CC(C4)C2)C3)Cc2c1ccc(O)c2O` (stereo unspecified), the “inhibition” value in assay [1] (1 nM) was 0.67% (inactive); in assay [1] (8.33 nM), 0.56% (inactive); in assay [1] (100 nM), 2.31% (inactive); in assay [1] (833.33 nM), 1.57% (inactive); in assay [1] (10000 nM), -6.39% (inactive).

Take `N#C[C@@H]1CCCN1C(=O)CNC12CC3CC(CC(O)(C3)C1)C2` [vildagliptin]: the “inhibition” value in assay [1] (1 nM) is 0.17% (inactive); in assay [1] (8.33 nM) it was -0.28% (inactive); in assay [1] (100 nM), -0.35% (inactive); in assay [1] (833.33 nM) it was -0.2% (inactive); in assay [1] (10000 nM) it was 1.3% (inactive).

Consider `Cc1ccc(-c2c(-c3nn(C)c4ncnc(N5CC[C@H](N6CCCCC6)C5)c34)cnn2C)cc1`, for which the “inhibition” value in assay [1] (1 nM) is -0.9% (inactive); in assay [1] (8.33 nM), -0.84% (inactive); in assay [1] (100 nM), 0.89% (inactive); in assay [1] (833.33 nM), -2.4% (inactive); in assay [1] (10000 nM), -0.65% (inactive).

Turning to `c1ccc2sc(N3CCN(Cc4ccc5c(c4)OCO5)CC3)nc2c1` [2-[1-(4-piperonyl)piperazinyl]benzothiazole], the “inhibition” value in assay [1] (1 nM) was -3.54% (inactive); in assay [1] (8.33 nM) it was -1.04% (inactive); in assay [1] (100 nM), -3.92% (inactive); in assay [1] (833.33 nM) it was -3.68% (inactive); in assay [1] (10000 nM), -2.73% (inactive).

In the case of `C=CCN1CC[C@]23c4c5ccc(O)c4O[C@H]2[C@@H](OCCOCCOCCOCCOCCOCCOCCOC)CC[C@@]3(O)[C@H]1C5` [naloxegol], the “inhibition” value in assay [1] (1 nM) was 2.88% (inactive); in assay [1] (8.33 nM), 0.75% (inactive); in assay [1] (100 nM), 1.49% (inactive); in assay [1] (833.33 nM) it was 0.6% (inactive); in assay [1] (10000 nM), -1.7% (inactive).

The values above are taken from the supplement of paper PMC13380429.
